The source of these data is ChEMBL document CHEMBL3433997, “St. Jude Leishmania screening dataset” (2016).

Holding throughout (assay type): functional
The target in test [1] is Solute carrier family 2, facilitated glucose transporter member 1 (Homo sapiens) (UniProt P11166). The test is described as follows: ST_JUDE_LEISH: Cytotoxicity at 2uM final concentration against transgenic Leishmania Mexicana promastigotes LmGLUT1 that are glucose transport deficient and complemented with the human glucose transporter GLUT1. Activity is measured by DNA content using SYBR green in vitro.
Solute carrier family 2, facilitated glucose transporter member 1 (Homo sapiens), sequence (P11166 whole entry): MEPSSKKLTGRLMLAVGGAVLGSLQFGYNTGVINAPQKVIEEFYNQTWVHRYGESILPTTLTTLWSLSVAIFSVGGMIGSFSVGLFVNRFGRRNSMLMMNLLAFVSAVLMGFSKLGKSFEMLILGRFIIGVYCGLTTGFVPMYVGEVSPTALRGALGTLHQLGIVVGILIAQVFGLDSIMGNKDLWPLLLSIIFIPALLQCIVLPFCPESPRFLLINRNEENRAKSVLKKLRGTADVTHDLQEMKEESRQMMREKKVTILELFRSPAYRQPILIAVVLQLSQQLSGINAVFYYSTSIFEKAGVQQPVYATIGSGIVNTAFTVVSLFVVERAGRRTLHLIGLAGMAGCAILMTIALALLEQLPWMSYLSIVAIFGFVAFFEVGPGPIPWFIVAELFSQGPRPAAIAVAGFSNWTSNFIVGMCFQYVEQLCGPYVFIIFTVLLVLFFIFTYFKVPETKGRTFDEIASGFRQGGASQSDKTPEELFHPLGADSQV

Test [2] has as its target Hexose transporter 1 (Plasmodium falciparum) (UniProt O97467). The test is described as follows: ST_JUDE_LEISH: Cytotoxicity at 2uM final concentration against transgenic Leishmania Mexicana promastigotes LmPfHT that are glucose transport deficient and complemented with the Plasmodium falciparum hexose transporter. Activity is measured by DNA content using SYBR green in vitro.

In test [3] the target is Glucose transporter (Leishmania mexicana) (UniProt O61059). Briefly: ST_JUDE_LEISH: Cytotoxicity at 2uM final concentration against transgenic Leishmania Mexicana promastigotes LmGT2 that are glucose transport deficient and complemented with the L. Mexicana glucose transporter 2. Activity is measured by DNA content using SYBR green in vitro.

Regarding `CCCCCCNCc1c(O)ccc2c(CNCCCCCC)c(O)ccc12`, the inhibition was -0.62% in test [1], -0.78% in test [2] and 0.36% in test [3].

In the case of `C=CCOc1ccccc1CNCC(O)c1cc(Br)cs1` (stereo unspecified), the inhibition in test [1] was 1.55%; in test [2], 2.37%; in test [3], 2.43%.

On to `Cc1ccc(NC(=O)Nc2cccc(Cl)c2)cc1-c1ccc(C(=O)Nc2ccncc2)cc1`, for which the inhibition in test [1] was -1.84%; in test [2] it was -1.56%; in test [3], -1.5%.

Take `O=C(NCCCNc1nc2ccccc2[nH]1)c1cccc(OC(F)(F)F)c1`: the inhibition was 2.27% in test [1], -0.62% in test [2] and 1.46% in test [3].

With `Oc1ccc(CCCNc2nc(NCc3cccc4ccccc34)nc(N3CCNCC3)n2)cc1`, the inhibition in test [1] is -1.06%; in test [2], 0.53%; in test [3] it was 0.63%.

On to `O=C(Nc1cncc(NC(=O)c2ccc(Cl)c(Cl)c2)c1)c1ccc(Cl)c(Cl)c1`, for which the results for the inhibition in test [1], in test [2] and in test [3] were 2.62%, 2.96% and -0.68%, respectively.

Take `CCOc1cc2c(cc1OCC)C(c1cc(OC)c(O)cc1Cl)NCC2` (stereo unspecified): the inhibition in test [1] came out at 2.01%; in test [2] it was 0.45%; in test [3], 2.79%.

With `O=c1ccccn1CCCC1CCCCN1` (stereo unspecified), the inhibition in test [1] amounted to 12.2%; in test [2] it was 12.2%; in test [3], 13.5%.

For the molecule `CN1CCC[C@@H](Oc2cc3c(cc2Br)CCN3C(=O)Nc2ccc(-c3ccncc3)c(Cl)c2)C1`, the values for the inhibition in test [1], in test [2] and in test [3] were 2.29%, 2.77% and 0.42%, respectively.

With `Nc1nc(N)c2c(ccc3[nH]ccc32)n1`, the inhibition in test [1] was 0.22%; in test [2] it was 2.46%; in test [3], 2.25%.

Regarding `Oc1ccc2nc(NCCCc3ccccc3)nc(NCCc3ccccc3)c2c1`, the inhibition in test [1] is 3.71%; in test [2] it was 4.97%; in test [3], -0.15%.

Regarding `O=C(C=Cc1ccc(Cl)c(Cl)c1)NCCCCCN1CCCC(CCCNC(=O)/C=C/c2ccccc2)C1` (stereo unspecified), the inhibition in test [1] was 3.2%; in test [2], 3.05%; in test [3], 3.82%.

In the case of `S=C(Nc1cccc(Cl)c1)NC1CCN(c2ccnc3cc(Cl)ccc23)C1` (stereo unspecified), the inhibition in test [1] was determined as 13.2%; in test [2], 9.65%; in test [3], 9.07%.

With `NC(=O)c1ccc(C(=O)Nc2cccc(-c3csc(-c4nc5ccccc5[nH]4)c3)c2)cc1`, the inhibition was 9.88% in test [1], 8.58% in test [2] and 8.06% in test [3].

In the case of `CCOc1ccc2c(=NN=Cc3cccc(OC)c3OC)cc(C)[nH]c2c1`, the inhibition was 4.91% in test [1], 5.53% in test [2] and 6% in test [3].

In the case of `Cc1onc(-c2ccccc2)c1-c1nc(NCc2ccccc2Cl)no1`, the inhibition worked out at 2.36% in test [1], 2.64% in test [2] and 1.32% in test [3].

In the case of `COCCN(CCOC)c1ncc(-c2ccsc2)c(-c2nc(C)c(C)s2)n1`, the inhibition in test [1] is -1.28%; in test [2] it was 0.1%; in test [3] it was 1.83%.

Take `CCCCCOc1ccc(C(=NC)N(CCCCC)CCCCC)c2ccccc12`: the inhibition was 5.37% in test [1], 10.9% in test [2] and 7.32% in test [3].

In the case of `O=C(/C=C/c1ccc(Cl)c(Cl)c1)N1CCCC(CCCN2CCC(c3c[nH]c4ccccc34)CC2)C1` (stereo unspecified), the inhibition in test [1] is 4.23%; in test [2] it was 3.51%; in test [3], -0.35%.

In the case of `CCn1c(-c2nc(-c3ccc4c(c3)OCO4)cnc2N)nc2cnccc21`, the inhibition in test [1] amounted to 19.7%; in test [2], 12.4%; in test [3] it was 13.5%.

As for `COc1ccc2nccc([C@@H](O)CN3CCC(NCCOc4ccc(F)cc4F)CC3)c2c1`, the inhibition in test [1] is 7.55%; in test [2], 6.58%; in test [3], -1.61%.

As for `CN1CCN(CCCNCc2ccccc2-c2cccc(CNCc3ccc4c(c3)OCO4)c2)CC1`, the inhibition is -1.31% in test [1], -0.45% in test [2] and 2.45% in test [3].

With `O=C(Nc1ccc(Cl)cc1F)N[C@H]1CCN(CCCCCNC(=O)C2CC2c2ccc(Cl)c(Cl)c2)C1` (stereo partly specified), the inhibition in test [1] came out at 8.35%; in test [2] it was 8.26%; in test [3] it was 8.63%.

`CCn1c(-c2nonc2N)nc2c(-c3cccc(Cl)c3)ncc(OCCCNCCc3c[nH]cn3)c21`: the inhibition turned out to be 4.7% in test [1], 4.78% in test [2] and 3.45% in test [3].

As to `O=C(Nc1ccc(C(=O)N(Cc2ccc3c(c2)OCO3)C2CCCC2)cc1)c1cccs1`, the figures for the inhibition in test [1], in test [2] and in test [3] were 1.03%, 0.69% and -2.85%, respectively.

On to `CCOC(=O)c1ccc(NC(=O)Nc2ccc(-c3cccc(-c4nc5cccc(C)c5[nH]4)c3)cc2)cc1`, for which the values for the inhibition in test [1], in test [2] and in test [3] were -0.01%, -0.4% and -0.76%, respectively.

As to `COc1cc(C)cc(CN2CCC(Cc3ccccc3)CC2)c1O`, the inhibition came out at 0.53% in test [1], 0.17% in test [2] and 1.48% in test [3].

Turning to `CC(C)CC(NC(=O)c1cccc(OCCN2CCOCC2)c1)C(=O)NC(/C=N/NC(=O)c1ccccc1)CCc1ccccc1` (stereo unspecified), the inhibition in test [1] was 7.09%; in test [2] it was 8.91%; in test [3] it was 5.71%.

As to `COc1ccc(Cn2ncc3c4c(N)nc(N)nc4ccc32)cc1OC`, the inhibition in test [1] is 86.6%; in test [2], 82.8%; in test [3], 73%.

Regarding `CC(C)CNCc1cccc(-c2ccc(CN(CCCN3CCN(C)CC3)C(=O)/C=C/c3ccccc3)cc2)c1`, the inhibition in test [1] was 2.92%; in test [2], 3.29%; in test [3], 3.9%.

For the molecule `O=C(Nc1cccc(-c2cccc(CN3CCCC3)c2)c1)c1cccc(Cl)c1`, the results for the inhibition in test [1], in test [2] and in test [3] were 2.72%, 2.72% and 4.9%, respectively.

On to `Nc1nc(N)c2cc(C#Cc3ccc(-c4ccccc4)cc3)ccc2n1`, for which the inhibition in test [1] turned out to be 4.53%; in test [2], 10.9%; in test [3], 2.06%.

In the case of `CC(=O)OCCN1C(=O)c2ccc3c4c(ccc(c24)C1=O)C(=O)N(CCOC(C)=O)C3=O`, the inhibition in test [1] was determined as 3.05%; in test [2], 2.04%; in test [3], 0.78%.

Regarding `CCCCCCNC(=O)C1Cc2c([nH]c3cc(Cl)ccc23)C2(CCN(Cc3ccccc3)CC2)N1` (stereo unspecified), the results for the inhibition in test [1], in test [2] and in test [3] were 7.27%, 5.97% and 5.18%, respectively.

For the molecule `CC(C)c1ccc(NC(=O)NCCCC2CCCN(CCCCCNC(=O)/C=C/c3ccc(Cl)c(Cl)c3)C2)cc1` (stereo unspecified), the inhibition is 1.47% in test [1], 2.49% in test [2] and 5.08% in test [3].

On to `CCOC(=O)c1c(CNc2ccncc2)n(C)c2cc(Br)c(OC(C)=O)cc12`, for which the inhibition was -0.11% in test [1], 2.99% in test [2] and 1.88% in test [3].

As for `N#Cc1ccc2c(c1)CCN(CCC1CCC(NC(=O)/C=C/c3ccc(F)c4ccccc34)CC1)CC2` (stereo unspecified), the figures for the inhibition in test [1], in test [2] and in test [3] were 16.1%, 20.9% and 11.4%, respectively.

The inhibition is the change of the read-out against control, counted positive when it falls.
